According to PubChem BioAssay (Tox21):
Inconclusive results are not listed. Values without a mark were called inactive. The source made the active and inactive calls. The call rests on the fitted dose curve.

assay: qHTS assay for small molecules that induce genotoxicity in human embryonic kidney cells expressing luciferase-tagged ATAD5 - cell viability (AID 651634); details: HEK293T ATAD5-luc cells viability, CellTiter-Fluor, 15.5 h; series mostly up to 83.3 µM; activity, negative = cytotoxicity: at the top concentration; further: nearly all actives have a fitted effect of over 25% in size
From the text: National Center for Advancing Translational Sciences [NCATS]
NIH Chemical Genomics Center [NCGC]
U.S. Environmental Protection Agency [EPA]
National Institutes of Environmental Health Sciences [NIEHS]
National Toxicology Program [NTP]
U.S. Food and Drug Administration [FDA]
Enhanced Level of Genome Instability Gene 1 (ELG1; human ATAD5) protein levels increase in response to various types of DNA damage. Using a luciferase reporter-gene tagged with ElG1, a cell-based assay [developed by Kyungjae Myung, NHGRI, NIH] was used to measure the induction of ATAD5 in human embryonic kidney cells (HEK293T). So, increase in luciferase activity can be used to identify the compounds that cause genetic stress. In addition to genotoxicity, these cells were also used to test for cytotoxicity by measuring the protease activity within live cells.
Tox21 Assay Protocol Summary:
For cytotoxicity screening, 2,000 cells in 5 uL/well were dispensed into white, solid-bottom 1536-well plates using a Multidrop Combi (Thermo Scientific) dispenser. Following transfer of 23 nL compound or DMSO vehicle by a pin tool, the plates were incubated 15.5 hr at 37C and 5% CO2. 1 ul CellTiter-Fluor reagent (Promega, Madison, WI) was then added to each plate and following 30 min incubation at 37C, fluorescence intensity was quantified on a ViewLux CCD-based plate reader.
On the % scale 0 is the no-effect control and ±100 the full control effect; potency means the concentration at half of the fitted maximal effect.

| SMILES | Potency | activity, negative = cytotoxicity |
| --- | --- | --- |
| IC(I)=C(I)I | 27.3 µM (active) |  |
| COC(=O)C(C)N(C(=O)Cc1ccccc1)c1c(C)cccc1C (stereo not given) |  | 18.2% |
| O=C(O)C1(c2ccc3c(c2)OC[C@H](Cc2ccc(-c4ccccc4)cc2)[C@H]3O)CCCC1 |  | -17.1% |
| CC1CC(CC2CCC(N)C(C)C2)CCC1N (stereo not given) |  | -4.8% [at 95.3 µM] |
| CC(C)N(CCC(C(N)=O)(c1ccccc1)c1ccccn1)C(C)C (stereo not given) |  | 12.7% |
| c1ccoc1 |  | 18.8% |
| CC(C)(C)c1cc([N+](=O)[O-])cc([N+](=O)[O-])c1O | 6.09 µM (active) |  |
| CCCCOC(=O)c1ccccc1C(=O)OCc1ccccc1 | inactive |  |
| [O-][Cl+]O |  | 25.3% |
| CCCC(=O)Cl |  | 11.4% |
| O=C(CBr)OCc1ccccc1 |  | 14.7% |
| COc1nn(CSP(=S)(OC)OC)c(=O)s1 |  | -23.8% |
| CCn1cc[n+](C)c1 | inactive |  |
| O=C(Nc1ccccc1)Nc1cnns1 |  | -12% |
| CCCCN(N=O)C(=N)N[N+](=O)[O-] |  | -7.08% [at 95.3 µM] |
| ClCC(Br)CBr (stereo not given) |  | -0.58% |
| CN(C)c1ccc(N(C)C)cc1 |  | 10.7% |
| O=Cc1ccc(Cl)cc1Cl |  | -5.68% [at 95.3 µM] |
| CCOP(=S)(Oc1ccc([N+](=O)[O-])cc1)c1ccccc1 (stereo not given) |  | 14.8% |
| CO/C=C(/C(=O)OC)c1ccccc1COc1cccc(C(F)(F)F)n1 |  | -4.71% |

| SMILES | Potency | activity, negative = cytotoxicity |
| --- | --- | --- |
| C[C@@H]1CC[C@H]2[C@@H](C)C(=O)O[C@@H]3O[C@@]4(C)CC[C@@H]1[C@]32OO4 | 1.06 µM (active) |  |
| O=Cc1ccc2c(c1)OCO2 |  | 6.72% |
| N#CCC#N |  | 9.31% |
| Nc1nc(=S)[nH][nH]1 |  | 7.86% |
| C=CCOC(C)=O |  | 10.4% |
| C=CCN1CC[C@]23c4c5ccc(O)c4O[C@H]2C(=O)CC[C@@]3(O)[C@H]1C5 | inactive |  |
| CC1C(=O)C[C@]2(C(C)C)C[C@H]12 (stereo not given in full) |  | 23.4% |
| CNC(C)Cc1ccccc1OC (stereo not given) |  | 9.06% |
| CC(C)O.CC(C)O.OCCN(CCO)CCO.OCCN(CCO)CCO.[Ti] |  | 8.55% |
| C/C=C/C=O |  | 11.1% |
| COC(=O)c1cncn1C(C)c1ccccc1 (stereo not given) |  | -7.83% |
| O=C(O)c1ccccc1C(=O)Nc1cccc2ccccc12 |  | -5.68% |
| CC(c1ccc(O)cc1)(c1ccc(O)cc1)c1ccc(O)cc1 |  | 9.44% |
| Cc1ccc2ccccc2c1 |  | -9.41% |
| O=S1(=O)OC(c2cc(Br)c(O)c(Br)c2)(c2cc(Br)c(O)c(Br)c2)c2ccccc21 | 25 µM (active) |  |
| CO/N=C(/C(=O)OC)c1ccccc1COc1ccccc1C |  | 3.57% |
| C=C(C#N)CCC#N |  | 19.9% |
| Nc1ccc([N+](=O)[O-])cc1[N+](=O)[O-] | 15 µM (active) |  |
| CC(C)N(C(=O)COc1nnc(C(F)(F)F)s1)c1ccc(F)cc1 |  | 3.53% |
| COc1c(C(C)(C)C)cc([N+](=O)[O-])c(C)c1[N+](=O)[O-] |  | -9.64% |
